Measured values taken from PubChem BioAssay.
The source made the active and inactive calls. Unless noted, no rule for the calls is given here.

Tests used:
[1] = system: XIP peptide (Xip251-270) binding; assay: XIP fragment 251-270 binding compounds – biochemical, small-molecule microarray, fluorescence 635/667 nm, 0.1 µg/mL protein, primary screen (AID 1182); conditions: fluorescent protein binding, 635 nm, higher = more signal, called active from +8 up or from −8 down
XIP peptide (Xip251-270) = assay: compounds binding XIP fragment 251-270 – biochemical, small-molecule microarray, fluorescence 635/667 nm, 0.5 µg/mL protein, primary screen (AID 1183); conditions: fluorescence 635 nm, higher = more signal
[2] = blood-stage malaria parasite viability loss – strain 3D7, DAPI fluorescence, 100 nL, primary screen (AID 1184);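 also: parasites grown inside human red blood cells in medium with human serum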; conditions: P. falciparum 3D7 growth, 3 d, higher = more signal
[3] = target: Homeobox protein Hox-A13 (Mus musculus) (UniProt Q62424); assay: disruptors of Hoxa13 oligonucleotide interaction – biochemical, fluorescence polarization, labeled oligonucleotide, primary screen (AID 1185); conditions: Hoxa13:DNA binding, 15 min, higher = more signal, called active from +8 up or from −8 down
[4] = blockers of DNA damage checkpoint Chk1 activation – imaging, HeLa, hydroxyurea, phospho-Chk1 antibody, percent positive cells, primary screen (AID 1186); conditions: hydroxyurea-induced phospho-Chk1 immunofluorescence imaging, higher = more signal
[5] = blockers of DNA damage checkpoint Chk1 activation – imaging, HeLa, hydroxyurea, phospho-Chk1 nuclear intensity, primary screen (AID 1187); conditions: hydroxyurea-induced phospho-Chk1 immunofluorescence imaging, higher = more signal

Chain of Homeobox protein Hox-A13 (Mus musculus) (Q62424 whole entry, looked up): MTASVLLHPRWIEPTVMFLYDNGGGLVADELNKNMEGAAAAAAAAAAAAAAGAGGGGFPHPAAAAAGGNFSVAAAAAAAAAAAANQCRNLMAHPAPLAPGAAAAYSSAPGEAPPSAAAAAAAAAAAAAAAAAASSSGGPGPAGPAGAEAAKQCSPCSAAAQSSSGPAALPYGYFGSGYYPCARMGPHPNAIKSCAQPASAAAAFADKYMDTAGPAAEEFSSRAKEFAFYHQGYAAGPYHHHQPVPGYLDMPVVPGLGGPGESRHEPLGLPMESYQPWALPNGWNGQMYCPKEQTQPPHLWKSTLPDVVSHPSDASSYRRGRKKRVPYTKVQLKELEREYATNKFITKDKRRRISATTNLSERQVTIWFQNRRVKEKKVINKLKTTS

Row | Structure (SMILES) | composite z-score [1] | composite z-score (XIP peptide (Xip251-270)) | z-score [2] | z-score [3] | z-score [4] | z-score [5]
1 | CC(C)(C)OC(=O)CC[C@@]1(C(=O)N2CCOCC2)N=C(c2ccc(OCCCO)cc2)O[C@@H]1c1ccccc1N=[N+]=[N-] | 0.14 (inactive) | 0.84 | -1.97 | -4.17 (inactive) | -0.496 (inactive) | -0.439 (inactive)
2 | C[n+]1ccc2ccc(O)cc2c1 | 1.35 (inactive) | 0.612 | -0.901 | -8.11 (active) | 0.124 (inactive) | 0.282 (inactive)
3 | COc1cc2c(cc1O)C(c1ccc(CN3CCCC3)cc1)N(Cc1sc3ccccc3c1Cl)CC2 (stereo unspecified) | 0.656 (inactive) | 0.879 | -1.58 | -5.24 (inactive) | 0.356 (inactive) | 0.653 (inactive)
4 | O=[N+]([O-])c1ccc(C[n+]2ccc(CCCO)cc2)o1 | 0.46 (inactive) | 0.968 | -1.28 | -2.88 (inactive) | -0.0644 (inactive) | 0.492 (inactive)
5 | NC(=O)NCC#Cc1ccc2c(c1)[C@]1(C(=O)N2)[C@H](c2ccccc2OCCO)N2[C@H](c3ccccc3)[C@H](c3ccccc3)OC(=O)[C@H]2[C@@H]1C(=O)N1CCCCCCC1 | 0.909 (inactive) | 0.633 | -2.04 | 3.45 (inactive) | 0.264 (inactive) | 0.69 (inactive)
6 | C=CCC(OC(C)=O)[C@@H]1[C@@H](N(Cc2ccc(-c3ccccc3)cc2)C(=O)c2ccc(C)cc2)c2cc(OCCCO)ccc2N1C(=O)c1ccc2ccccc2n1 (stereo partly specified) | -0.218 (inactive) | -0.876 | -0.62 | -1.29 (inactive) | -0.641 (inactive) | -0.346 (inactive)
7 | COc1ccc([Si](C)(C)[C@H]2[C@H](CC(=O)N3Cc4ccccc4C[C@H]3CO)O[C@@]3(C(=O)N(Cc4cccc(I)c4)c4ccccc43)[C@@H]2C)cc1 | -0.276 (inactive) | 0.287 | -2.37 | -2.66 (inactive) | -1.22 (inactive) | -0.541 (inactive)
8 | O=P(NCC1(CC2(c3ccccc3)CO2)CC1)(c1ccccc1)c1ccccc1 (stereo unspecified) | 0.588 (inactive) | 0.822 | 0.561 | -3.26 (inactive) | -0.124 (inactive) | -0.208 (inactive)
9 | Cc1ccc(F)cc1S(=O)(=O)N[C@@H]1CCN(Cc2ccc(C(F)(F)F)cc2)C1 | 0.0254 (inactive) | -0.496 | -0.433 | -5.99 (inactive) | -0.619 (inactive) | -0.441 (inactive)
10 | C=C(CCCC)C(=O)CC[C@@H](OC(=O)c1ccccc1-c1ccccc1C(=O)O)c1ccc(CO)o1 | 0.412 (inactive) | 0.432 | 1.61 | -5.58 (inactive) | 0.629 (inactive) | 0.717 (inactive)
11 | COc1ccc([Si](C)(C)[C@H]2[C@H](CCO)O[C@@]3(C(=O)N(Cc4cccc(N5C(=O)c6cccc7cccc5c67)c4)c4ccccc43)[C@@H]2C)cc1 | 0.834 (inactive) | 0.512 | -2.82 | -1.61 (inactive) | -0.283 (inactive) | -0.304 (inactive)
12 | C/C=C/[C@H](CCn1cc([C@H](O)c2ccccc2)nn1)[Si](C)(C)c1ccc(OC)cc1 | -0.0661 (inactive) | 0.634 | 1.03 | -5.59 (inactive) | -0.131 (inactive) | -0.28 (inactive)
13 | C=CCN1C(=O)[C@@]2(O[C@@H](CCO)[C@H]([Si](C)(C)c3ccc(OC)cc3)[C@H]2C)c2cc(N3C(=O)COc4ccccc43)ccc21 | 1.28 (inactive) | 0.623 | -2.68 | -4.65 (inactive) | -1.39 (inactive) | -0.883 (inactive)
14 | CC(=O)NCCCC[C@@H]1NC(=O)[C@@H]2C[C@H](C(=O)NCc3ccc(F)cc3)[C@H](c3ccc(O)cc3)N2C1=O | 1.64 (inactive) | 1.01 | -0.448 | -1.2 (inactive) | 0.0701 (inactive) | 0.0917 (inactive)
15 | O=C(NCCN1CCOCC1)[C@@H]1c2ccccc2C(=O)N(Cc2cc(F)cc(C(F)(F)F)c2)[C@H]1c1ccc(CO)cc1 | 0.376 (inactive) | 0.372 | 0.0111 | -4.42 (inactive) | -0.189 (inactive) | -0.151 (inactive)
16 | CCCCCCC#C[Si](O[C@H](c1ccccc1)c1cn([C@H](C)c2ccccc2)nn1)(C(C)C)C(C)C | -0.131 (inactive) | -0.012 | 0.308 | 0.337 (inactive) | -0.341 (inactive) | -0.487 (inactive)
17 | COCCOC(=O)N1C(=O)[C@@]2(c3ccccc31)[C@H](C(=O)N1CCCCCCC1)[C@H]1C(=O)O[C@H](c3ccccc3)[C@H](c3ccccc3)N1[C@@H]2c1ccccc1OCCO | 2.16 (inactive) | 0.83 | -2.1 | 3.39 (inactive) | -0.26 (inactive) | -0.299 (inactive)
18 | COc1ccc([Si](C)(C)[C@H]2[C@H](CC(=O)N3CCC[C@H]3CO)O[C@@]3(C(=O)N(c4ccccc4)c4ccccc43)[C@@H]2C)cc1 | 0.511 (inactive) | 0.531 | -0.887 | -3.87 (inactive) | -1.18 (inactive) | -0.219 (inactive)
19 | COCCOC(=O)N1C(=O)[C@@]2(c3cc(C#CCC(C(=O)OC)C(=O)OC)ccc31)[C@H](c1ccc(OCCO)cc1)N1[C@H](c3ccccc3)[C@H](c3ccccc3)OC(=O)[C@H]1[C@@H]2C(=O)NC[C@H](O)c1ccccc1 | 0.234 (inactive) | 0.851 | -2.16 | 0.738 (inactive) | -0.411 (inactive) | -0.397 (inactive)
20 | COc1ccc([Si](C)(C)[C@@H]2[C@@H](CCn3cc([C@H](O)c4ccccc4)nn3)O[C@]3(C(=O)N(C)c4ccccc43)[C@H]2C)cc1 | -0.558 (inactive) | 0.679 | -1.13 | -6.22 (inactive) | 0.131 (inactive) | -0.858 (inactive)
21 | O=C(NCC(O)CO)[C@@]1(Cc2ccccc2)COC(c2ccc(OCCCO)cc2)=N1 (stereo partly specified) | -0.0623 (inactive) | 0.464 | 0.945 | -5.97 (inactive) | -0.036 (inactive) | 0.238 (inactive)
